Reference: PubChem BioAssay (NCI)
Several values for one entry are separate records, joined by “and”; a condition that tells them apart may be missing. Equal entries are not always repeated. This is part of a sample that, as a whole, favours compounds with a hit. Of some 83,000 tested, about 20% had one in any assay.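 In brief: 96-well plates, 48 h treatment, single concentration, percent growth endpoint.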 Unmarked numbers belong to inactive results. Activity calls are given as the source filed them. How the source made its calls: active means growth percent below 10; inactive means the rest.

The compounds below were run on MDA-MB-468 breast (assay: NCI-60 one-dose screen, 48 h (100 = growth as untreated, 0 = no growth, -100 = all killed)). Details: 10 µM unless noted.

Row | Structure (SMILES) | growth
1 | CC/C(=C(\c1ccc(O)cc1)c1ccc(OCCN(C)CCN(C)C(=O)CCCCC(=O)c2c(C)[nH]c(/C=C3\N=C(c4ccc[nH]4)C=C3OC)c2C)cc1)c1ccccc1 | 80%
2 | Cn1cc(-c2csc(-c3cn(CCN)c4ccc(F)cc34)n2)c2cccnc21 | 20.2%
3 | C=C1c2c(C)nn(-c3ccc(S(N)(=O)=O)cc3)c2N(C)C23CC1C1(C)c4c(C)nn(-c5ccc(S(N)(=O)=O)cc5)c4N(C)C(C)(CC12)C3 (centres undefined) | 0.632% (active)
4 | CCN1CCN(c2ccc(Nc3ncnc4c3nnn4CCc3cc(OC)cc(OC)c3)cc2)CC1 | 76.1%
5 | C=C1CCC2C(C)(CO)C(O)CCC2(C)C1C/C=C1/C(=O)OCC1Oc1ccccc1C (centres undefined) | 60%
6 | O=c1[nH]c(N2CCOCC2)nc2scc(-c3ccccc3)c12 | 86.2%
7 | c1cncc(-c2cn3nc(-c4c[nH]c5ccccc45)sc3n2)c1 | -9.26% (active)
8 | NC(N)=N/N=C/c1cccc(Br)c1 | 87%
9 | COc1ccc2c(c1)Oc1nc(N)c(C#N)c(N)c1C2Sc1ccc(C)cc1 (centres undefined) | -45.8% (active)
10 | Cn1c(SSc2ccc(-c3cccnc3)n2C)ccc1-c1cccnc1 | 72.3% and 93.8%
11 | COc1ccc2c(c1)C(=O)c1c-2c(OCCN2CCCCC2)nc2ccc(OC)cc12 | -10.6% (active)
12 | Cc1ccc2c(n1)C(=O)C(Br)=C(CC(C)C)C2=O | 91.1%
13 | COc1ccc(C(=O)N2N=C(c3ccc(F)cc3)CC2c2cn(-c3ccccc3)nc2-c2ccccc2)cc1 (centres undefined) | 60.8%
14 | CNC(=O)c1cc(Oc2ccc(NC(=O)Nc3ccc(Cl)c(OC(C)C)c3)c(F)c2)ccn1 | 11.8%
15 | COc1cc(-c2nn(C)nc2-c2cc3ccccc3s2)cc(OC)c1OC | 39.8%
16 | Cc1[nH]c(/C=C2\C(=O)Nc3ccc(F)cc32)c(C)c1C(=O)NC[C@H](O)CN1CCOCC1 | 114%
17 | CC1(C)CC[C@]23CC[C@]4(C)[C@H](CC[C@@H]5[C@@]6(C)CC[C@H](NCO)C(C)(C)[C@@H]6CC[C@]54C)[C@H]2[C@H]1OC3 | -56.6% (active)

Row | Structure (SMILES) | growth
18 | COc1ccc(/C=C/c2nc(Nc3ccc(S(=O)(=O)Nc4cc(C)on4)cc3)c3ccccc3n2)cc1 | 29.9%
19 | CN(C)CCN1C(=O)c2cccc3c(-c4ccc5ncn(C6CCCCC6)c5c4)ccc(c23)C1=O | 4.33% (active)
20 | CNC(=O)c1cc(Oc2ccc(NC(=O)c3[nH]c(SC)nc3-c3ccc(F)cc3)cc2)ccn1 | 70.9%
21 | COc1ccc2c(c1)OC1=C(C(=O)OC1)C2c1cc(OC)c(OC)c(OC)c1 (centres undefined) | -5.94% (active)
22 | Fc1ccc(Nc2nnc(-c3ccc(Cl)cc3)o2)cc1 | 97.9%
23 | COC(=O)c1ccc(NC(=O)Nc2ccc(C(=O)OC)cc2)cc1 | 97.9%
24 | NC(=O)c1ccc[n+]([C@@H]2O[C@H](COP(=O)([O-])OP(=O)(O)OC[C@H]3O[C@@H](n4cnc5c(N)ncnc54)[C@H](O)[C@@H]3O)[C@@H](O)[C@H]2O)c1 | 122%
25 | CN1CCN(CC(=O)N(C)c2ccc(N=C(c3ccccc3)c3c(O)[nH]c4ccc([N+](=O)[O-])cc34)cc2)CC1 | 87.8%
26 | O=C(O)c1ccc(-n2cc(CNc3cc(F)c(F)c(F)c3)c(-c3cccc(F)c3)n2)cc1 | 95.4%
27 | Cc1cc(N2CCN(c3ccnc4cc(Cl)ccc34)CC2)nc(NC2CCCCC2)n1 | -5.23% (active)
28 | Cc1cccc2c1NC(=O)C2(c1ccc(O)cc1)c1ccc(O)cc1 | -11% (active)
29 | COc1cc2nc(-c3cccc4cccnc34)nc(NC3CCN(Cc4ccccc4)CC3)c2cc1OC | -78.5% (active)
30 | O=C1c2ccccc2C(=O)c2c(NCCN=Cc3c(O)ccc4ccccc34)cccc21 | 84.5%
31 | CCOC(=O)/C(C#N)=C(/C)C1CC1 | 98.3%
32 | COc1cc(C2C3=C(COC3=O)Nc3c2ccc2c3CCCC2)cc2c1OCO2 (centres undefined) | -6.39% (active)
33 | CCCCCCCC/C=C\CCCCCCCCOc1cccc(CC(=O)NCC[N+]2(C)CCCC2)c1 | 71.8%
34 | Cc1ccc(NC(=O)N[C@@H](Cc2cc(F)cc(F)c2)C(=O)NC2C(=O)N3CCC[C@H]3C(=O)N3CCCC[C@H]3C(=O)N[C@@H](C)C(=O)N3C[C@H](C)C[C@H]3C(=O)O[C@H]2C)c(F)c1 (some centres undefined) | -12.1% (active)
